Data as given in PubChem BioAssay (NCI).
About 79,000 compounds went through this panel and 15% of them were active in at least one assay; those are over-represented in the sample as a whole. Unmarked numbers belong to inactive results. Activity calls are given as the source filed them. Cut-off read from the data, not from the text of the source: active = growth inhibition above about 70%; inactive = the rest.

Assay: NCI Yeast Anticancer Drug Screen. Data for the mec2-1 strain (AID 157)
Conditions: S. cerevisiae mec2-1 strain, active compounds read high
Experimental: Growth inhibition of yeast strains with defined genetic alterations is measured as a screen for potential anti-cancer activity. Selected strains with alterations in DNA damage repair or cell cycle control were exposed to compounds and growth inhibition was measured relative to vehicle treated controls. The strain used in this assay is mec2-1

[1] = at 5.0 µM (retest, dose inferred, filed as 0.5)
[2] = at 50.0 µM (retest, dose inferred, filed as 5.0)

| Compound | growth inhibition [1] | growth inhibition [2] | growth inhibition (at 50.0 µM) |
| --- | --- | --- | --- |
| O=[N+]([O-])c1cnc(F)c(Br)c1 | 99% (active) | 100% (active) | 99.2% (active) |
| C=C(C#N)C(=O)OCC(CC)CC.C=C(C#N)C(=O)OCC(CC)CC.CS(C)=O.CS(C)=O.Nc1c(N=Nc2ccc(-c3ccc(N=Nc4cc(S(=O)(=O)[O-])c5ccccc5c4N)cc3)cc2)cc(S(=O)(=O)[O-])c2ccccc12.[Pt+2] | 6% | 98% (active) | 96.9% (active) |
| CCC(C)(C)NCCCCCNc1cc(OC)cc2cccnc12 | -5% | 0% | 40.2% |
| Cc1[nH]c2ccccc2c1/C=C1/CCCCCCC1=O | -20% | 34% | 93.6% (active) |
| CCCCCCCCCCCC(=O)OCCOP(=O)(OCC)OCC | 2% | 98% (active) | 20.9% |
| Clc1ccc(CN2COc3c(ccc4cccnc34)C2)c(Cl)c1 | 2% | 67% | 98.9% (active) |
| COc1cccc2c1S(=O)(=O)C(c1ccccc1)=CC2=O | 48% | 99% (active) | 99.2% (active) |
| CCc1c(-c2ccccc2)c(CN2CCCCC2)c2ccccn12 | 13% | 13% | -4.85% |
| COc1ccc(CC2=CC(=O)C(=O)C=C2C)cc1 | 0% | 29% | 11.2% |
| CC(C)(C)c1ccc(-n2c3nc(=O)n(-c4ccccc4C(F)(F)F)c(=O)c-3cc3ccccc32)cc1 | 3% | 99% (active) | 50% |
| CC1(C)OC2C(COC(c3ccccc3)(c3ccccc3)c3ccccc3)OC(n3cnc4c(N)ncnc43)C2O1 (configuration not stated) | 19% | 99% (active) | 56.8% |
| NC(=O)C1C(=O)c2cccc3c2C1(Br)C(Br)CCC3 (configuration not stated) | -5% | 100% (active) | 99.4% (active) |
| COC(=O)/C(=C/C=C(c1ccccc1)c1ccccc1)N(C(C)=O)C(C)=O | 2% | 25% | 99.6% (active) |
| C/C(=C/C(=O)N1c2ccccc2CC1c1c[nH]c2ccccc12)C(=O)O (configuration not stated) | -8% | 5% | -2.65% |
